Measurements as given in PubChem BioAssay (NCATS).
Inconclusive results are not listed. Where a call stands in place of a potency, no number is given. Activity calls are given as the source filed them. The call rests on the fitted dose curve.

How the values were obtained:
[1] = Primary qHTS for inhibitors of SARS-S pseudo-typed particle cell entry (AID 1479145); conditions: outcome: dose series up to 57.1 µM unless noted; further: nearly all actives have a fitted effect of over 45% in size
[2] = Primary qHTS for Huh7 cytotoxicity: counterscreen for inhibitors of MERS-S pseudotyped particle cell entry (AID 1479147); conditions: outcome: dose series up to 57.1 µM unless noted
[3] = Primary qHTS for inhibitors of MERS-S pseudo-typed particle cell entry (AID 1479149); conditions: outcome: dose series up to 57.1 µM unless noted; further: nearly all actives have a fitted effect of over 60% in size
[4] = Primary qHTS for Vero E6 cytotoxicity: counterscreen for inhibitors of SARS-S pseudo-typed particle cell entry (AID 1479150); conditions: outcome: dose series up to 57.1 µM unless noted
[5] = Cytotoxicity counterscreen for inhibitors of SARS-CoV-2 cell entry (AID 1645845); conditions: outcome: dose series up to 57.1 µM unless noted; further: nearly all actives have a fitted effect of over 50% in size
Procedure, shortened: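 48 h compound treatment (after 1 h preincubation), HEK293-ACE2 cells, 37 C/5% CO2; ATP luminescence endpoint; normalized to cell wells and media blanks.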

[6] = Primary qHTS to identify inhibitors of SARS-CoV-2 cell entry (AID 1645846); conditions: SARS-CoV-2 pseudovirus cell entry assay, luminescence; activity change, negative = inhibition: at 57.1 µM (top of the series) unless noted; further: nearly all actives have a fitted effect of over 45% in size
Procedure, shortened: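 HEK293-ACE2 (Expi293F, stable hACE2), 1500 cells/well, o/n 37C; cpd 23 nL pin, 1 h; MLV-PP w/ SARS-CoV-2-S (Wuhan-Hu-1, Δ19 C-term); 48 h 37C; Bright-Glo luminescence; normalized vs S-PP and bald PP.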

CC(CCc1ccc(O)cc1)NCC(O)c1ccc(O)cc1 (stereo unspecified)
Potency [1]: inactive
Potency [2]: inactive
Potency [3]: inactive
Potency [4]: inactive
Potency [5]: inactive
Potency [6]: inactive

Cc1cc2nc3c(=O)[nH]c(=O)nc-3n(C[C@H](O)[C@H](O)[C@H](O)COP(=O)(O)OP(=O)(O)OC[C@H]3O[C@@H](n4cnc5c(N)ncnc54)[C@H](O)[C@H]3O)c2cc1C
Potency [1]: inactive
Potency [2]: inactive
Potency [3]: inactive
Potency [4]: inactive
Potency [5]: inactive
activity change, negative = inhibition [6]: -9.08% [at 27.1 µM]

CCCCC(=O)O
Potency [1]: inactive
Potency [2]: inactive
Potency [3]: inactive
Potency [4]: inactive
Potency [5]: inactive
activity change, negative = inhibition [6]: -20.8%

Nc1c(CC(=O)O)cccc1C(=O)c1ccccc1
Potency [1]: inactive
Potency [2]: inactive
Potency [3]: inactive
Potency [4]: inactive
Potency [5]: inactive
Potency [6]: inactive

CC(C)(S)C(=O)N[C@@H](CS)C(=O)O
Potency [1]: inactive
Potency [2]: inactive
Potency [3]: inactive
Potency [4]: inactive
Potency [5]: inactive
activity change, negative = inhibition [6]: -16.1%

O=C(OC1C(OC(=O)c2cccnc2)C(OC(=O)c2cccnc2)C(OC(=O)c2cccnc2)C(OC(=O)c2cccnc2)C1OC(=O)c1cccnc1)c1cccnc1 (stereo unspecified)
Potency [1]: inactive
Potency [2]: inactive
Potency [3]: inactive
Potency [4]: inactive
Potency [5]: inactive
activity change, negative = inhibition [6]: -19.4% [at 19 µM]

C[N+](C)(CCCCCC[N+](C)(C)C1c2ccccc2-c2ccccc21)C1c2ccccc2-c2ccccc21
Potency [1]: inactive
Potency [2]: inactive
Potency [3]: inactive
Potency [4]: inactive
Potency [5]: inactive
activity change, negative = inhibition [6]: -0.342%

Oc1c(Br)cc(Br)cc1CNC1CCC(O)CC1 (stereo unspecified)
Potency [1]: inactive
Potency [2]: inactive
Potency [3]: inactive
Potency [4]: inactive
Potency [5]: inactive
activity change, negative = inhibition [6]: -15.3%

CC1(C)C2CC[C@]3(C)C(C(=O)C=C4[C@@H]5C[C@@](C)(C(=O)O)CC[C@]5(C)CC[C@]43C)[C@@]2(C)CC[C@@H]1O (stereo partly specified)
Potency [1]: inactive
Potency [2]: inactive
Potency [3]: inactive
Potency [4]: inactive
Potency [5]: inactive
activity change, negative = inhibition [6]: -28.8%

CO[C@H]1C[C@@H]2CC[C@@H](C)[C@@](O)(O2)C(=O)C(=O)N2CCCC[C@H]2C(=O)O[C@H]([C@H](C)C[C@@H]2CC[C@@H](OCCO)[C@H](OC)C2)CC(=O)[C@H](C)/C=C(/C)[C@@H](O)[C@@H](OC)C(=O)[C@H](C)C[C@H](C)\C=C/C=C\C=C/1C
Potency [1]: inactive
Potency [2]: inactive
Potency [3]: inactive
Potency [4]: inactive
Potency [5]: inactive
activity change, negative = inhibition [6]: -11.8% [at 27.1 µM]

CC(=O)OCC(=O)[C@@]12OC3(CCCC3)O[C@@H]1C[C@H]1[C@@H]3CCC4=CC(=O)C=C[C@]4(C)[C@@]3(F)[C@@H](O)C[C@@]12C
Potency [1]: inactive
Potency [2]: inactive
Potency [3]: inactive
Potency [4]: inactive
Potency [5]: inactive
Potency [6]: inactive

O=C(O)[C@@H]1CCCN1
Potency [1]: inactive
Potency [2]: inactive
Potency [3]: inactive
Potency [4]: inactive
Potency [5]: inactive
Potency [6]: inactive

CCOC(=O)[C@H](CS)NCCN[C@@H](CS)C(=O)OCC
Potency [1]: inactive
Potency [2]: inactive
Potency [3]: inactive
Potency [4]: inactive
Potency [5]: inactive
Potency [6]: inactive

OC[C@@H](O)C(O)[C@H](O)CO
Potency [1]: inactive
Potency [2]: inactive
Potency [3]: inactive
Potency [4]: inactive
Potency [5]: inactive
activity change, negative = inhibition [6]: 2.94%

C/C(=C\C(=O)OCCCCCCCCC(=O)O)C[C@@H]1OC[C@H](C[C@@H]2O[C@H]2[C@@H](C)[C@H](C)O)[C@@H](O)[C@H]1O
Potency [1]: inactive
Potency [2]: inactive
Potency [3]: inactive
Potency [4]: inactive
Potency [5]: inactive
activity change, negative = inhibition [6]: -28.4%

O=C(Cc1cccs1)NC1C(=O)N2C(C(=O)[O-])=C(C[n+]3ccccc3)CSC12 (stereo unspecified)
Potency [1]: inactive
Potency [2]: inactive
Potency [3]: inactive
Potency [4]: inactive
Potency [5]: inactive
activity change, negative = inhibition [6]: -15.7%

Cc1cc2nc3c(=O)[nH]c(=O)nc-3n(C[C@@H](O)[C@@H](O)[C@@H](O)COP(=O)(O)O)c2cc1C
activity change, negative = inhibition [1]: -30.5% [at 11.4 µM] (inactive)
outcome [2]: inactive [at 11.4 µM]
outcome [3]: inactive [at 11.4 µM]
activity change, negative = cytotoxicity [4]: 1.24% [at 11.4 µM] (inactive)
activity change, negative = cytotoxicity [5]: 3.55% [at 11.3 µM] (inactive)
activity change, negative = inhibition [6]: -22.9% [at 11.3 µM]

CCOc1ccc(Cc2cc([C@@H]3O[C@H](CO)[C@@H](O)[C@H](O)[C@H]3O)ccc2Cl)cc1
Potency [1]: inactive
Potency [2]: inactive
Potency [3]: inactive
Potency [4]: inactive
Potency [5]: inactive
activity change, negative = inhibition [6]: 0.66%

C[C@]12C=CC(=O)C=C1CC[C@@H]1[C@@H]2[C@@H](O)C[C@@]2(C)[C@H]1CC[C@]2(O)C(=O)COC(=O)c1cccc(S(=O)(=O)O)c1
Potency [1]: inactive
Potency [2]: inactive
Potency [3]: inactive
Potency [4]: inactive
Potency [5]: inactive
activity change, negative = inhibition [6]: -5.05%

N[C@H](Cc1ccccc1)C(=O)O
Potency [1]: inactive
Potency [2]: inactive
Potency [3]: inactive
Potency [4]: inactive
Potency [5]: inactive
activity change, negative = inhibition [6]: -27.4% [at 27.1 µM]

CCC(=O)OCC(=O)[C@@]1(OC(=O)CC)[C@@H](C)C[C@H]2[C@@H]3CCC4=CC(=O)C=C[C@]4(C)[C@@]3(F)[C@@H](O)C[C@@]21C
Potency [1]: inactive
Potency [2]: inactive
Potency [3]: inactive
Potency [4]: inactive
Potency [5]: inactive
Potency [6]: inactive
